A short description of assay [1]: Nuclear factor erythroid 2-related factor 2/antioxidant responsive element (Nrf2/ARE) small molecule agonists: luciferase reporter gene qHTS assay in human keratinocytes (AID 1919969; further: nearly all actives have a fitted effect of over 35% in size; further: potency means the concentration at half of the fitted maximal effect). (In general: In a reporter assay the amount or activity of a reporter protein is the signal.)
Assay [2] deals with Gonadotropin-releasing hormone receptor (Homo sapiens) (UniProt P30968). Description: Human gonadotropin-releasing hormone receptor (GnRHR) small molecule agonists, calcium flux assay in GnRHR-HEK293 cells (AID 1920063). Further: nearly all actives have a fitted effect of over 35% in size. An outline of the steps: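 Compounds dissolved in DMSO are pin-transferred onto dye-loaded GnRHR-HEK293 cells, which were seeded 18 h before at 37 C/5% CO2. Calcium signal is read as fluorescence intensity at 1 s intervals for 3 min.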
Chain of Gonadotropin-releasing hormone receptor (Homo sapiens) (P30968 whole entry, looked up): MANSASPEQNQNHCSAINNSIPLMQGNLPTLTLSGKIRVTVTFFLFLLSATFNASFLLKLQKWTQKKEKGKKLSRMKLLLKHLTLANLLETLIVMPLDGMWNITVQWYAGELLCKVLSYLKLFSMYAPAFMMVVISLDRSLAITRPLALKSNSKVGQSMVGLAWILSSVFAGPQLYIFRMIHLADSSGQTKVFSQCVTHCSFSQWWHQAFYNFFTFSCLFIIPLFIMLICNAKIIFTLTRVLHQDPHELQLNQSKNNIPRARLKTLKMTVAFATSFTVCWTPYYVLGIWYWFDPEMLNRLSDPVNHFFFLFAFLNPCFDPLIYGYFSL

Assay [3] concerns the target KiSS-1 receptor (Homo sapiens) (UniProt Q969F8). Description: Human kisspeptin (KISS1R) small molecule agonists, calcium flux assay in KISS1R-HEK293 cells (AID 1920064; active means well fitted activation curve with a large enough effect in the repeat runs). An outline of the steps: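 Cell line: HEK293, stable human KISS1R. Dye loading 1 h at 37 C after 18 h culture. Read: kinetic fluorescence, 480/540 nm, 3 min at 1 s intervals.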
Assay [4] in a line: G protein-coupled receptor (GPCR) small molecule agonists, calcium flux assay: HEK293 wild type cell line counter screen (AID 1920065). Summed up: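 Tox21 10K compounds, 15 concentrations each in triplicate, pin-transferred in DMSO onto dye-loaded cells; kinetic read at 480/540 nm for 3 min, 1 s intervals.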
Assay [5] can be described thus: p53 small molecule agonists, cell-based qHTS assay with human liver microsomes (AID 1963577).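 Further: p53 response element beta-lactamase reporter cells with liver microsomes plus NADPH.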 Summed up:
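Reporter activation was measured by LiveBLAzer fluorescence intensity in p53RE-bla cells, which had been exposed to compounds for 16 h at 37 C alongside 0.5 mg/mL human liver microsomes and 0.5 mg/mL NADPH (final concentrations).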
For orientation: Quantitative high-throughput screening tests each substance at several concentrations.

A short description of assay [6]: p53 small molecule agonists, cell-based qHTS assay with rat liver microsomes (AID 1963578). Summed up:
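Compound in DMSO added to p53RE-bla cells 5 h post-plating; rat microsomes/NADPH 0.5 mg/mL final; 16 h, 37 C; LiveBLAzer 2 h RT.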

Assay [7] can be described thus: p53 small molecule agonists, cell-based qHTS assay with human liver microsomes: qHTS cell viability counter screen (AID 1963579). Further: nearly all actives have a fitted effect of over 45% in size. Summed up:
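HLM-supplemented (0.5 mg/mL final) and NADPH-supplemented (0.5 mg/mL final) p53RE-bla cultures, 4,000 cells per well, were dosed with compounds in DMSO for 16 h at 37 C; luminescent ATP detection (CellTiter-Glo, 30 min, room temperature) quantified surviving cells.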

Assay [8] in a line: p53 small molecule agonists, cell-based qHTS assay with rat liver microsomes: qHTS cell viability counter screen (AID 1963580). Further: nearly all actives have a fitted effect of over 45% in size. Summed up: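 Counter screen for cytotoxicity under metabolic activation: rat liver microsomes and NADPH, 0.5 mg/mL final each, added with compounds to p53RE-bla HCT-116 cells; 16 h at 37 C, then ATP luminescence read.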
Assay [9] in a line: p53 small molecule agonists, cell-based qHTS assay (AID 1963582; active means well fitted activation curve with a large enough effect in the signal ratio in the repeat runs, not every such curve was filed as active; the % refers to the signal ratio). An outline of the steps: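 16 h compound exposure (37 C) of p53 response element–bla cells, preceded by 5 h recovery at 37 C/5% CO2; read-out via LiveBLAzer B/G FRET substrate, 2 h RT, fluorescence intensity.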
The target in assay [10] is 5-hydroxytryptamine receptor 2A (Homo sapiens) (UniProt P28223). The experiment in a line: 5-hydroxytryptamine receptor 2A (HTR2A) small molecule antagonists, cell-based qHTS assay (AID 1963586). Further: nearly all actives have a fitted effect of over 45% in size. Summed up: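 CHO cells stably expressing human HTR2A were plated for 18 h at 37 C, then loaded with calcium dye for 1 h. Compounds were preincubated 5 min at room temperature before DOI (4 nM solution) was added. Kinetic fluorescence was read for 3 min.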
Chain of 5-hydroxytryptamine receptor 2A (Homo sapiens) (P28223 whole entry, looked up): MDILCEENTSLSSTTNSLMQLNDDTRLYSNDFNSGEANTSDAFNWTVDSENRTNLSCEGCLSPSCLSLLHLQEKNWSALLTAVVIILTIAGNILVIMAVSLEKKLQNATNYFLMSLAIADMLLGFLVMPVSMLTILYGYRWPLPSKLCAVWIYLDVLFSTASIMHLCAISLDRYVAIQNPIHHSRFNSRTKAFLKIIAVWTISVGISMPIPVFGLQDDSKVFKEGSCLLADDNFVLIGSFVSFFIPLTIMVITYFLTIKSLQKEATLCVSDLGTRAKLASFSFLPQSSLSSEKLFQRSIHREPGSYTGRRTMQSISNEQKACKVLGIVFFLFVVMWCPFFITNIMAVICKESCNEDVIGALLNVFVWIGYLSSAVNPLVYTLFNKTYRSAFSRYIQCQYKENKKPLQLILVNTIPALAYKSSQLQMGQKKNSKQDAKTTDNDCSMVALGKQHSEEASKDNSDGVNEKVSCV

Assay [11] has the same target. The experiment in a line: 5-hydroxytryptamine receptor 2A (HTR2A) small molecule agonists, cell-based qHTS assay (AID 1963587). Further: nearly all actives have a fitted effect of over 30% in size. Summed up: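 HTR2A-CHO cells, plated 18 h at 37 C/5% CO2, dye-loaded 1 h at 37 C; compounds in DMSO added by pin tool (agonist mode). Intracellular calcium flux read as kinetic fluorescence on FDSS over 2 min at 1 s intervals.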
For assay [12], the target named is Muscarinic acetylcholine receptor M1 (Homo sapiens) (UniProt P11229). The experiment in a line: Cholinergic receptor muscarinic 1 (CHRM1) small molecule antagonists, cell-based qHTS assay (AID 1963588). Further: nearly all actives have a fitted effect of over 40% in size. Further: potency means the concentration at half of the fitted maximal effect. An outline of the steps:
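Compounds were tested at 15 concentrations in three independent runs. Dye-loaded CHRM1-CHO cells were exposed 5 min at room temperature before stimulation by acetylcholine added at 50nM. Intracellular calcium was read kinetically on FDSS for 3 min.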

Assay [13] shares this target. Description: Cholinergic receptor muscarinic 1 (CHRM1) small molecule agonists, cell-based qHTS assay (AID 1963589). Further: nearly all actives have a fitted effect of over 35% in size. Summed up: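 Homogeneous fluorescence calcium flux, agonist mode. Human M1-expressing CHO cells; compound dosed at 15 concentrations, three independent runs; signal sampled every 1 sec.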
The target in assay [14] is Beta-2 adrenergic receptor (Homo sapiens) (UniProt P07550). The experiment in a line: Adrenergic beta2 receptor (ADRB2) small molecule antagonists, cell-based qHTS assay (AID 1963592). Further: series mostly up to about 92 µM; nearly all actives have a fitted effect of over 50% in size. An outline of the steps:
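Assay format: CHO-ADRB2 cells, 18-20hr seeding at 37C/5% CO2, then compound plus 1nM isoproterenol agonist mix for 0.5hr RT. Homogeneous time-resolved fluorescence cAMP detection after 1hr, expressed as 665/615 nm ratio.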

Assay [15] can be described thus: p53 small molecule agonists, cell-based qHTS assay: qHTS cell viability counter screen (AID 1963581). Further: nearly all actives have a fitted effect of over 45% in size. An outline of the steps: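 ATP content measured by luminescence in HCT-116 p53RE-bla cells treated 16 h at 37 C, same wells as the reporter screen.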
Assay [16] deals with D(2) dopamine receptor (Homo sapiens) (UniProt P14416). The experiment in a line: Dopamine D2 receptor (DRD2) small molecule agonists, cell-based qHTS assay (AID 1963594). Further: nearly all actives have a fitted effect of over 35% in size. Summed up: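 HEK293 cells stably expressing DRD2 were cultured 24 h at 37 C, then given Ro20-1724 (0.1 mM final) and compounds for 10 min at room temperature. NKH477 (200nM) was then added for 30 min. cAMP was read by HTRF.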
Chain of D(2) dopamine receptor (Homo sapiens) (P14416 whole entry, looked up): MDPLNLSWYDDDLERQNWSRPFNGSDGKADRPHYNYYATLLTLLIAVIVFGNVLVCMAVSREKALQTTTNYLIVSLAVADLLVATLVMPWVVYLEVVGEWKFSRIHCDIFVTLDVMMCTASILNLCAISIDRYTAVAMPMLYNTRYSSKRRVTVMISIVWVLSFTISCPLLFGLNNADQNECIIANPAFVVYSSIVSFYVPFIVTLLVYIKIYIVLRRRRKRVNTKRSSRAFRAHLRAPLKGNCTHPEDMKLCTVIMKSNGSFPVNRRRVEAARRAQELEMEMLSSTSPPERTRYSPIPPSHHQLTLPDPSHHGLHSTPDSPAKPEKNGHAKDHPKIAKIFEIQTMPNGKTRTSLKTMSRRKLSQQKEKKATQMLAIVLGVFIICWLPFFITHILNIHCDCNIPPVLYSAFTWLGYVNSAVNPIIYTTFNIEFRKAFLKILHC

Assay [17] has the same target. Description: Dopamine D2 receptor (DRD2) small molecule antagonists, cell-based qHTS assay (AID 1963595; active means well fitted inhibition curve with a large enough effect in the signal ratio in the repeat runs, with a control signal flat; the % refers to the signal ratio). An outline of the steps:
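Cells were plated and grown for 24 h at 37 °C. Ro20-1724 (0.1 mM final) went in first, then compound for 10 min. NKH477 (200 nM) with quinpirole (12 nM) followed for 30 min at RT, then HTRF detection reagents for 1 h.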

Assay [18] is described as follows: cAMP Responsive Elements (CRE) small molecule agonists, cell-based qHTS assay (AID 1963590). Further: potency means the concentration at half of the fitted maximal effect. An outline of the steps: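 HEK 293T cells stably bearing CRE-bla were plated at 2,000 cells per well and rested 18 h. Compounds, positive controls or DMSO were added for 3 h at 37 C. LiveBLAzer B/G substrate was then loaded for 2 h at room temperature.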
A short description of assay [19]: cAMP Responsive Elements (CRE) small molecule antagonists, cell-based qHTS assay (AID 1963591; active means well fitted inhibition curve with a large enough effect in the signal ratio in the repeat runs, not every such curve was filed as active; the % refers to the signal ratio). Summed up: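 First, CRE-bla HEK293T cells settled 18 h at 37 C. Next, compound and 0.25 uM final NKH477 were applied for 3 h. Last, LiveBLAzer B/G substrate was loaded for 2 h at room temperature.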
The target of assay [20] is Beta-2 adrenergic receptor (Homo sapiens) (UniProt P07550). Description: Adrenergic beta2 receptor (ADRB2) small molecule agonists, cell-based qHTS assay (AID 1963593).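 Further: CHO cells stably overexpressing human ADRB2.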 An outline of the steps: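 CHO cells stably over-expressing ADRB2 were plated overnight at 37C, then dosed with compounds plus a stimulation mix containing 100uM IBMX and 25uM Ro-20-1724 for 0.5hr at room temperature. cAMP was measured by HTRF competition, 1hr.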
Chain of Beta-2 adrenergic receptor (Homo sapiens) (P07550 whole entry, looked up): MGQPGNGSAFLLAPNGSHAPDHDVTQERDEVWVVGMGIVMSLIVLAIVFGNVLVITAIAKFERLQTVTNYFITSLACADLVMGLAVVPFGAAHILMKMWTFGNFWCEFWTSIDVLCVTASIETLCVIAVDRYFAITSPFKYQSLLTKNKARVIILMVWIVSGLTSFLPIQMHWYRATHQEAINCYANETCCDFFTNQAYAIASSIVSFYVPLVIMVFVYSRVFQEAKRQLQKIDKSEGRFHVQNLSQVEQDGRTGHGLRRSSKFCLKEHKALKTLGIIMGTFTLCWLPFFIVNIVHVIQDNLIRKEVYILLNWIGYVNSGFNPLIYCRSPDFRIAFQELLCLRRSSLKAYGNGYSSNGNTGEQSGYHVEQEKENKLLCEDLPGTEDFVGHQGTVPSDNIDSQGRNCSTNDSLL

Where “and” joins values, the source holds several entries; their conditions need not be identical. Identical values can stand only once. Records with an inconclusive call do not appear. Calls of active or inactive are those of the source. Unless noted, the call rests on the fitted dose curve.

Chain of KiSS-1 receptor (Homo sapiens) (Q969F8 whole entry, looked up): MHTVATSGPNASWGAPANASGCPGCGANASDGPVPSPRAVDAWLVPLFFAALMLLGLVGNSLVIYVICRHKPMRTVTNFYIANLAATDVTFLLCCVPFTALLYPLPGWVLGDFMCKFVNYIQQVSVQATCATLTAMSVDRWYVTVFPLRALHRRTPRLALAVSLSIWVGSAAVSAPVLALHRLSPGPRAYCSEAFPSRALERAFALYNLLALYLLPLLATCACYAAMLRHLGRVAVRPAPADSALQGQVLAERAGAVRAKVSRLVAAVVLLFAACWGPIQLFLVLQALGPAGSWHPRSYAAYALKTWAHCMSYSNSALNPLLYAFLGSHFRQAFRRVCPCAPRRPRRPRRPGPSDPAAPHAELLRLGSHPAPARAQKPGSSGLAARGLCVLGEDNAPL
Chain of Muscarinic acetylcholine receptor M1 (Homo sapiens) (P11229 whole entry, looked up): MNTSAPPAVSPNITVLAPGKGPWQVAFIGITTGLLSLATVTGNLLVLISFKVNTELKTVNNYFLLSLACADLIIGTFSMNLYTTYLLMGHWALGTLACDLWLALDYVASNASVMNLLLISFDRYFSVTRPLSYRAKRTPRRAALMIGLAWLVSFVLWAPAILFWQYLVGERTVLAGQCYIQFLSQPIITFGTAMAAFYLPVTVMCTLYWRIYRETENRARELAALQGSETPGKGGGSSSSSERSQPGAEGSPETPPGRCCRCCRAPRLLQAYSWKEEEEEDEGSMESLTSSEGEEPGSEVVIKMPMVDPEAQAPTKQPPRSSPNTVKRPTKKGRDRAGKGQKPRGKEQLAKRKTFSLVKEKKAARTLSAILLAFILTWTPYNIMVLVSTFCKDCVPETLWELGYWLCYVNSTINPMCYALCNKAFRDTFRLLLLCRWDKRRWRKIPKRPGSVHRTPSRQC

As to `OC(c1ccc(Cl)cc1)(c1ccc(Cl)cc1)C(Cl)(Cl)Cl`, the Potency entry in assay [1], in assay [2], in [3], in assay [4], in assay [5] and in assay [6] was “inactive” throughout. In addition, the Potency result in [7], in assay [8], in [9], in assay [10], in [11] and in [13] was “inactive” throughout. For the same compound, the Potency entry in assay [14] is “inactive”. In addition, the Potency in [12] is 26.5 µM (active).

`c1cc(OCC2CO2)ccc1Cc1ccc(OCC2CO2)cc1` (centres undefined): the Potency in [1] was 27.4 µM (active) and 27.3 µM (active). Moreover, the Potency entry in [2], in assay [3], in [4], in assay [5], in [6] and in assay [7] was “inactive” in each case. The Potency entry in [8], in [15], in [10], in assay [11], in [12] and in [13] was “inactive” in each case. Further, the Potency entry in assay [14], in [16] and in assay [17] was “inactive” in each case.

`c1ccc2c(c1)OCC(C1=NCCN1)O2` (centres undefined): the Potency in assay [1] is 23.7 µM (active). Also, the Potency result in assay [2], in assay [3], in assay [4], in [5], in [6] and in [7] was “inactive” in each case. Also, the Potency result in assay [8], in assay [9], in assay [10], in [11], in assay [12] and in assay [13] was “inactive” each time. For the same compound, the Potency result in assay [18], in assay [19], in [14] and in [16] was “inactive” each time.

As to `S=C=NCCc1ccccc1`, the Potency in assay [1] was 43.4 µM (active). Besides, the Potency result in assay [2], in assay [3], in assay [4], in assay [5], in [6] and in [7] was “inactive” throughout. Moreover, the Potency entry in [8], in [15], in assay [9], in assay [10], in assay [11] and in assay [12] was “inactive” in each case. In addition, the Potency result in [19], in [14], in assay [20], in assay [16] and in assay [17] was “inactive” in each case.

For `COc1ccc(Cc2nccc3cc(OC)c(OC)cc23)cc1OC`, the Potency entry in assay [1], in assay [2], in [3], in [4], in assay [5] and in assay [6] was “inactive” in each case. The Potency entry in assay [7], in assay [8], in [15], in assay [19], in assay [14] and in assay [20] was “inactive” each time. The Potency entry in assay [16] and in assay [17] was “inactive” throughout. Also, the Potency in assay [18] was 11.9 µM (active).

Regarding `Clc1cc(Cl)c(-c2cc(Cl)c(Cl)cc2Cl)cc1Cl`, the Potency entry in assay [1], in assay [2], in [3], in [4], in assay [5] and in [6] was “inactive” in each case. Moreover, the Potency result in [7], in assay [8], in [15], in assay [10], in assay [11] and in assay [12] was “inactive” in each case. For the same compound, the Potency result in assay [13], in [18], in assay [19], in assay [14], in assay [16] and in [17] was “inactive” throughout.

With `CC(C)N1C(=O)N(c2ccccc2)CSC1=NC(C)(C)C`, the Potency result in [1], in [2], in assay [3], in assay [4], in [5] and in [6] was “inactive” each time. The Potency result in [7], in [8], in assay [15], in assay [10], in assay [11] and in assay [12] was “inactive” throughout. For the same compound, the Potency entry in [13], in [14], in assay [20], in assay [16] and in assay [17] was “inactive” each time.

`CC1COC(Cn2cncn2)(c2ccc(Oc3ccc(Cl)cc3)cc2Cl)O1` (centres undefined): the Potency result in assay [1], in assay [2], in assay [3], in assay [4], in assay [5] and in assay [6] was “inactive” throughout. For the same compound, the Potency result in assay [7], in assay [8], in [15], in assay [10], in assay [11] and in assay [13] was “inactive” each time. For the same compound, the Potency result in assay [14] and in assay [17] was “inactive” throughout.

These data come from PubChem BioAssay (Tox21).
